Experimental data from the supplement of paper PMC10849652.
Targets with a hit are over-represented here; the source holds about 7,900 in all. About 0.6% of all pairs of compound and target were hits.

What was measured:
Assay in all cases: log2 fold change, soluble protein after heating vs DMSO (PISA); higher = thermal stabilisation; K562 cells, 10 uM, 30 min; active = over 0.2 and 3.5 SD of the protein, either way, in both replicates (recomputed)
[1] = compound: CC[C@@H]1C(=O)N(C)c2cnc(Nc3ccc(C(=O)NC4CCN(C)CC4)cc3OC)nc2N1C1CCCC1
Procedure, shortened: (§1)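 K562 cells at 2×10^6 cells/mL were treated for 30 min with 10 μM compound, and aliquots were heated for 3 min over 48°C-58°C before pooling. Extraction used PBS with 0.5% NP-40 at 4°C, and soluble protein was the supernatant after 21,000xg for 90 min, measured by TMTpro 16plex LC-MS/MS with channel sums equalised. Thermal stability values, relative to control samples and from duplicates, are log2 fold changes.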

volasertib = compound: CC[C@@H]1C(=O)N(C)c2cnc(Nc3ccc(C(=O)N[C@H]4CC[C@H](N5CCN(CC6CC6)CC5)CC4)cc3OC)nc2N1C(C)C [volasertib]
Procedure, shortened: as §1

[2] = compound: CC[C@H](C)N1C=C(C2=C(C=C(C=C21)C3=CN=C(C=C3)N4CCNCC4)C(=O)NCC5=C(C=C(NC5=O)C)C)C
Procedure, shortened: as §1

epoxomicin = compound: CC[C@H](C)[C@@H](C(=O)N[C@@H]([C@@H](C)O)C(=O)N[C@@H](CC(C)C)C(=O)[C@]1(CO1)C)NC(=O)[C@H]([C@@H](C)CC)N(C)C(=O)C [epoxomicin]
Procedure, shortened: as §1

[3] = compound: CCn1c(C(=O)N(C2CC2)C2CC2)cc2c3c(ncn3C)c(Nc3cc(C)n(C)n3)nc21
Procedure, shortened: as §1

[4] = compound: CCn1cc(-c2ccnc3[nH]c(-c4cccc(CN(C)C)c4)cc23)c(-c2ccc(NC(=O)N(C)C)cc2)n1
Procedure, shortened: as §1

[5] = compound: CN(C)CC(=O)Nc1ccc2[nH]c(=O)c3ccccc3c2c1
Procedure, shortened: as §1

rosiglitazone = compound: CN(CCOC1=CC=C(C=C1)C[C@H]2C(=O)NC(=O)S2)C3=CC=CC=N3 (racemic) [rosiglitazone]
Procedure, shortened: as §1

[6] = compound: CN1C2=C(C3=C1C(=O)N(N=C3)CC4=CC(=CC=C4)N)SC(=C2)S(=O)C
Procedure, shortened: as §1

[7] = compound: CN1CCC(CNc2ccc3ncc(-c4cccc(OC(F)(F)F)c4)n3n2)CC1
Procedure, shortened: as §1

saracatinib = compound: CN1CCN(CCOc2cc(OC3CCOCC3)c3c(Nc4c(Cl)ccc5c4OCO5)ncnc3c2)CC1 [saracatinib]
Procedure, shortened: as §1

sotrastaurin = compound: CN1CCN(c2nc(C3=C(c4c[nH]c5ccccc45)C(=O)NC3=O)c3ccccc3n2)CC1 [sotrastaurin]
Procedure, shortened: as §1

alvocidib = compound: CN1CC[C@H](c2c(O)cc(O)c3c(=O)cc(-c4ccccc4Cl)oc23)[C@H](O)C1 [alvocidib]
Procedure, shortened: as §1

Tubastatin A = compound: CN1CCc2c(c3ccccc3n2Cc2ccc(C(=O)NO)cc2)C1 [Tubastatin A]
Procedure, shortened: as §1

[8] = compound: CNC(=O)C1=CC=CC=C1NC2=NC(=NC=C2Cl)NC3=C(C=C(C=C3)N4CCOCC4)OC
Procedure, shortened: as §1

defactinib = compound: CNC(=O)c1ccc(Nc2ncc(C(F)(F)F)c(NCc3nccnc3N(C)S(C)(=O)=O)n2)cc1 [defactinib]
Procedure, shortened: as §1

rucaparib = compound: CNCc1ccc(-c2[nH]c3cc(F)cc4c3c2CCNC4=O)cc1 [rucaparib]
Procedure, shortened: as §1

[9] = compound: CNc1nc(-c2ccc3c(N)n[nH]c3c2)cc(N2C[C@@H](C(=O)NC3CCCCC3)CC[C@H]2C)n1
Procedure, shortened: as §1

encorafenib = compound: COC(=O)N[C@@H](C)CNc1nccc(-c2cn(C(C)C)nc2-c2cc(Cl)cc(NS(C)(=O)=O)c2F)n1 [encorafenib]
Procedure, shortened: as §1

[10] = compound: COC(=O)[C@H](CCSC)NC(=O)C1=C(C=C(C=C1)NC[C@H](CS)N)C2=CC=CC=C2
Procedure, shortened: as §1

Measured: log2 fold change

HDDC2 (UniProt Q7Z4H3)
inactive: [1] 0.008 | volasertib 0.08 | [2] 0.014 | epoxomicin -0.006 | [3] 0.034 | [4] -0.063 | [5] 0.025 | rosiglitazone 0.035 | [6] -0.102 | [7] -0.066 | saracatinib 0.045 | sotrastaurin 0.042 | alvocidib -0.049 | Tubastatin A 0.015 | [8] 0.007 | defactinib -0.014 | rucaparib -0.014 | [9] 0.063 | encorafenib 0.014 | [10] -0.013

GAGE12F (UniProt P0CL80)
Sequence of UniProt P0CL80 (P0CL80 whole entry, looked up): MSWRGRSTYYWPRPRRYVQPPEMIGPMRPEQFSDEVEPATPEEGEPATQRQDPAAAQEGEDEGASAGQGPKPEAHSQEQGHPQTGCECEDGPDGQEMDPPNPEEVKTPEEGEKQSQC
inactive: [1] 0.037 | volasertib 0.069 | [2] -0.033 | epoxomicin 0.034 | [3] -0.039 | [4] -0.058 | [5] -0.095 | rosiglitazone 0.002 | [6] -0.049 | [7] -0.234 | saracatinib 0.007 | sotrastaurin 0.053 | alvocidib 0.052 | Tubastatin A 0.009 | [8] -0.081 | defactinib 0.095 | rucaparib 0.033 | [9] -0.051 | encorafenib -0.031 | [10] -0.02

HOOK3 (UniProt Q86VS8)
Sequence of UniProt Q86VS8 (Q86VS8 whole entry, looked up): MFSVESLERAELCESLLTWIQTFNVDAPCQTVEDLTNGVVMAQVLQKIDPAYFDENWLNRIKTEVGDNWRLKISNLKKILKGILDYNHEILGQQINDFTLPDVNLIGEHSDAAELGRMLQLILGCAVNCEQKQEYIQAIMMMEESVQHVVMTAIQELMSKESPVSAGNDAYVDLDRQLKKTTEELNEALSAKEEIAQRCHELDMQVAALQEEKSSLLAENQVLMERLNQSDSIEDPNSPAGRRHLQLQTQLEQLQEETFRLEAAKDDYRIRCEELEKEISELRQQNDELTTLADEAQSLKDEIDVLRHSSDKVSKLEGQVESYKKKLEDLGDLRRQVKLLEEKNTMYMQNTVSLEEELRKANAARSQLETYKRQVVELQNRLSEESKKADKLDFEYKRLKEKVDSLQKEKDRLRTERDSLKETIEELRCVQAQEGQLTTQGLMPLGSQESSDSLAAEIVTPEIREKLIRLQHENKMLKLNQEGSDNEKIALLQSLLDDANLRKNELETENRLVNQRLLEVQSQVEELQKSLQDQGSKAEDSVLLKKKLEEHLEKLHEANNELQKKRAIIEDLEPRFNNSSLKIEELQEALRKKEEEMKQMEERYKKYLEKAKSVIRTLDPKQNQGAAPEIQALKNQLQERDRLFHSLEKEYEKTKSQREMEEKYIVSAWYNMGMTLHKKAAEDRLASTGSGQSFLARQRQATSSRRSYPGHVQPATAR
inactive: [1] -0.151 | [2] 0.034 | epoxomicin 0.004 | [3] 0.006 | [4] -0.017 | [5] 0.005 | rosiglitazone 0.09 | [6] 0.031 | saracatinib -0.016 | sotrastaurin -0.166 | alvocidib 0.003 | Tubastatin A -0.019 | [8] 0.013 | defactinib -0.005 | rucaparib -0.063 | [9] -0.008 | encorafenib 0.022 | [10] -0.007
active: volasertib -0.395 | [7] -0.358

HRAS (UniProt P01112)
inactive: [1] -0.014 | volasertib 0.057 | [2] -0.028 | epoxomicin 0.104 | [3] 0.007 | [4] -0.082 | [5] -0.125 | rosiglitazone -0.159 | [6] -0.033 | [7] 0.048 | saracatinib 0.002 | sotrastaurin 0.091 | alvocidib -0.075 | Tubastatin A 0.014 | [8] -0.015 | defactinib -0.012 | rucaparib 0.072 | [9] 0.077 | encorafenib -0.042 | [10] 0.062

FERMT3 (UniProt Q86UX7)
Sequence of UniProt Q86UX7 (Q86UX7 whole entry, looked up): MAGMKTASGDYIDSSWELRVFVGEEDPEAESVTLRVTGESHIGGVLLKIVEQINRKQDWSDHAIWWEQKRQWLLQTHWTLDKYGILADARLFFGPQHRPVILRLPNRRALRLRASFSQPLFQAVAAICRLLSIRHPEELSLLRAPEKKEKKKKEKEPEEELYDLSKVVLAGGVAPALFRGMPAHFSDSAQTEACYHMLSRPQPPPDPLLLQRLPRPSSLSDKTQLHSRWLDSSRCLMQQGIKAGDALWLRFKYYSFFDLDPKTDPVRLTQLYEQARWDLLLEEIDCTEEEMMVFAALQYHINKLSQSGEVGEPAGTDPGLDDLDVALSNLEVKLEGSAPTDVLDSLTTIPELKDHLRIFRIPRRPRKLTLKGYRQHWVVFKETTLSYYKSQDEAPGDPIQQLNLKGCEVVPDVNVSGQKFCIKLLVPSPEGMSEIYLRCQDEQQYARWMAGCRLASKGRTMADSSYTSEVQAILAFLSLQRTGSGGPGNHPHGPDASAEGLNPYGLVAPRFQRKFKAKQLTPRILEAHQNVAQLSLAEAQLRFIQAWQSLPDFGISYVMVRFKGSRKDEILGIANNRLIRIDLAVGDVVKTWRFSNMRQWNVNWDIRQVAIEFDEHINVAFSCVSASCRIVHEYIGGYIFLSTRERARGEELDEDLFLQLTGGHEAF
active: volasertib -0.262
inactive: [1] -0.07 | [2] 0.053 | epoxomicin 0.019 | [3] -0.018 | [4] -0.04 | [5] 0.045 | rosiglitazone 0.059 | [6] -0.021 | [7] -0.149 | saracatinib 0.019 | sotrastaurin -0.016 | alvocidib -0.055 | Tubastatin A -0.003 | [8] 0.008 | defactinib -0.069 | rucaparib -0.003 | [9] 0.036 | encorafenib 0.063 | [10] -0.03

HMGCR isoform 3 (UniProt P04035)
active: epoxomicin 0.356 | Tubastatin A 0.33
inactive: [1] -0.007 | volasertib -0.019 | [2] -0.07 | [3] -0.04 | [4] 0.015 | [5] -0.023 | rosiglitazone -0.006 | [6] -0.009 | [7] 0.272 | saracatinib 0.002 | sotrastaurin -0.287 | alvocidib -0.021 | [8] -0.133 | defactinib -0.004 | rucaparib -0.208 | [9] -0.024 | encorafenib 0.094 | [10] 0.146

GTF2E2 (UniProt P29084)
active: volasertib -0.265
inactive: [1] -0.11 | [2] 0.105 | epoxomicin 0.099 | [3] -0.036 | [4] 0.001 | [5] 0.069 | rosiglitazone 0.017 | [6] 0.027 | [7] -0.103 | saracatinib -0.103 | sotrastaurin -0.163 | alvocidib -0.023 | Tubastatin A 0.054 | [8] 0.056 | defactinib -0.085 | rucaparib 0.03 | [9] 0.025 | encorafenib 0.145 | [10] -0.035

GSTP1 (UniProt P09211)
Sequence of UniProt P09211 (P09211 whole entry, looked up): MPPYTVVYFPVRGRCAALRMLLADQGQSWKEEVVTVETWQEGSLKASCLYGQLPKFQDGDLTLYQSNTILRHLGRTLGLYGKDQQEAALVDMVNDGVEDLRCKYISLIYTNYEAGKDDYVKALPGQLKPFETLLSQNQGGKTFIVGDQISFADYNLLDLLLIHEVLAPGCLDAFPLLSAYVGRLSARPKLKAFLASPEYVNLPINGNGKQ
active: [1] 0.295 | volasertib 0.362
inactive: [2] 0.009 | epoxomicin -0.025 | [3] 0.032 | [4] 0.012 | [5] -0.013 | rosiglitazone 0.007 | [6] -0.066 | [7] -0.034 | saracatinib -0.011 | sotrastaurin 0.053 | alvocidib -0.051 | Tubastatin A -0.015 | [8] -0.001 | defactinib -0.033 | rucaparib -0.046 | [9] 0.02 | encorafenib -0.007 | [10] 0.027

GINS2 (UniProt Q9Y248)
inactive: [1] -0.011 | volasertib -0.07 | [2] 0.171 | epoxomicin 0.014 | [3] 0.008 | [4] -0.135 | [5] 0.06 | rosiglitazone 0.058 | [6] 0.064 | [7] 0.062 | saracatinib -0.078 | sotrastaurin -0.17 | alvocidib -0.181 | Tubastatin A 0.076 | [8] 0.025 | defactinib -0.067 | rucaparib -0.005 | [9] 0.203 | encorafenib 0.017 | [10] 0.057

HIP1R (UniProt O75146)
inactive: [1] -0.035 | [2] 0.015 | epoxomicin 0.051 | [3] -0.04 | [4] -0.016 | [5] -0.017 | rosiglitazone 0.067 | [6] 0.026 | [7] -0.134 | saracatinib 0.051 | sotrastaurin -0.045 | alvocidib -0.069 | Tubastatin A 0.007 | [8] 0.037 | defactinib -0.063 | rucaparib 0.018 | [9] 0.015 | encorafenib -0.019 | [10] 0.016
active: volasertib -0.268

H1FX (UniProt Q92522)
inactive: [1] 0.166 | volasertib 0.415 | [2] -0.003 | epoxomicin -0.201 | [3] -0.026 | [4] 0.041 | [5] -0.115 | rosiglitazone -0.156 | [6] 0.287 | [7] 0.129 | saracatinib -0.054 | sotrastaurin -0.237 | alvocidib 0.381 | Tubastatin A 0.093 | [8] 0.041 | defactinib 0.336 | rucaparib 0.219 | [9] 0.102 | encorafenib 0.121 | [10] 0.013

GSK3A (UniProt P49840)
active: sotrastaurin 0.337
inactive: [1] -0.067 | volasertib 0.002 | [2] 0.002 | epoxomicin 0 | [3] 0.025 | [4] -0.101 | [5] -0.008 | rosiglitazone 0.017 | [6] -0.066 | [7] 0.033 | saracatinib -0.007 | alvocidib 0.257 | Tubastatin A -0.007 | [8] -0.009 | defactinib 0.18 | rucaparib 0.22 | [9] -0.041 | encorafenib 0.005 | [10] -0.051

HDAC2 (UniProt Q92769)
Sequence of UniProt Q92769 (Q92769 whole entry, looked up): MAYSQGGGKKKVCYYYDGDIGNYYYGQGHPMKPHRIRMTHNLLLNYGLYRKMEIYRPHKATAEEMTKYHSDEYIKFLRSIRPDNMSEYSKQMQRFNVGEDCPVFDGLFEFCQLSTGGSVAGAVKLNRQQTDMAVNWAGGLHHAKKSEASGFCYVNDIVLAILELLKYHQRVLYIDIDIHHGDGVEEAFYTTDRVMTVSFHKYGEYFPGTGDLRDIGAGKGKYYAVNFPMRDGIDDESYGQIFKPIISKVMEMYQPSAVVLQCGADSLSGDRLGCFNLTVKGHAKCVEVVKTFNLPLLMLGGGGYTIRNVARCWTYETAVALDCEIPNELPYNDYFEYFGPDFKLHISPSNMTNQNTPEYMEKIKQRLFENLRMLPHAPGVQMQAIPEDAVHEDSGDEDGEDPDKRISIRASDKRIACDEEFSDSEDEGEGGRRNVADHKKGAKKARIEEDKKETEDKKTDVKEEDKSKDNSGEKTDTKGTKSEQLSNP
inactive: [1] 0.024 | volasertib -0.051 | [2] 0.026 | epoxomicin -0.049 | [3] -0.049 | [4] -0.001 | [5] -0.003 | rosiglitazone 0 | [6] -0.041 | [7] 0.056 | saracatinib -0.001 | sotrastaurin -0.02 | alvocidib -0.091 | [8] -0.113 | defactinib -0.035 | rucaparib -0.006 | [9] -0.015 | encorafenib -0.046 | [10] -0.006
active: Tubastatin A 0.907

GLCCI1 (UniProt Q86VQ1)
Sequence of UniProt Q86VQ1 (Q86VQ1 whole entry, looked up): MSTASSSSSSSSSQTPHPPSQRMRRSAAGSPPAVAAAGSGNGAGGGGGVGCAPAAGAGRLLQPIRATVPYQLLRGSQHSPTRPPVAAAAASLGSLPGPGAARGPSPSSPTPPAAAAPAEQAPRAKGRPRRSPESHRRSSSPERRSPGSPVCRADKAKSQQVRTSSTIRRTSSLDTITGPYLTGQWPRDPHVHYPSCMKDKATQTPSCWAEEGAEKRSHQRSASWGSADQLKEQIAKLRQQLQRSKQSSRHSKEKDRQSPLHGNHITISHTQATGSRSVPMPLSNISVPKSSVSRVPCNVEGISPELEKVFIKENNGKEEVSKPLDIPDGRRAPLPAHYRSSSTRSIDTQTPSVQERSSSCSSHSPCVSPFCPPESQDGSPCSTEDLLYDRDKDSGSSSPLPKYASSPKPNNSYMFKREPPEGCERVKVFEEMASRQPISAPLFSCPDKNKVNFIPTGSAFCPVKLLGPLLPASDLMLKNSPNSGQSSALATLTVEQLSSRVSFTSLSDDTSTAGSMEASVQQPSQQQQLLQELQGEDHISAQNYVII
inactive: [1] -0.048 | volasertib 0.108 | [2] 0.15 | epoxomicin -0.022 | [3] 0.087 | [4] 0.088 | [5] -0.035 | rosiglitazone -0.053 | [6] -0.023 | saracatinib -0.017 | sotrastaurin -0.016 | alvocidib 0.002 | Tubastatin A 0.082 | [8] -0.057 | defactinib -0.072 | rucaparib 0.087 | [9] -0.063 | encorafenib 0.026 | [10] -0.051
active: [7] -0.328

GCC2 (UniProt Q8IWJ2)
Sequence of UniProt Q8IWJ2 (Q8IWJ2 whole entry, looked up): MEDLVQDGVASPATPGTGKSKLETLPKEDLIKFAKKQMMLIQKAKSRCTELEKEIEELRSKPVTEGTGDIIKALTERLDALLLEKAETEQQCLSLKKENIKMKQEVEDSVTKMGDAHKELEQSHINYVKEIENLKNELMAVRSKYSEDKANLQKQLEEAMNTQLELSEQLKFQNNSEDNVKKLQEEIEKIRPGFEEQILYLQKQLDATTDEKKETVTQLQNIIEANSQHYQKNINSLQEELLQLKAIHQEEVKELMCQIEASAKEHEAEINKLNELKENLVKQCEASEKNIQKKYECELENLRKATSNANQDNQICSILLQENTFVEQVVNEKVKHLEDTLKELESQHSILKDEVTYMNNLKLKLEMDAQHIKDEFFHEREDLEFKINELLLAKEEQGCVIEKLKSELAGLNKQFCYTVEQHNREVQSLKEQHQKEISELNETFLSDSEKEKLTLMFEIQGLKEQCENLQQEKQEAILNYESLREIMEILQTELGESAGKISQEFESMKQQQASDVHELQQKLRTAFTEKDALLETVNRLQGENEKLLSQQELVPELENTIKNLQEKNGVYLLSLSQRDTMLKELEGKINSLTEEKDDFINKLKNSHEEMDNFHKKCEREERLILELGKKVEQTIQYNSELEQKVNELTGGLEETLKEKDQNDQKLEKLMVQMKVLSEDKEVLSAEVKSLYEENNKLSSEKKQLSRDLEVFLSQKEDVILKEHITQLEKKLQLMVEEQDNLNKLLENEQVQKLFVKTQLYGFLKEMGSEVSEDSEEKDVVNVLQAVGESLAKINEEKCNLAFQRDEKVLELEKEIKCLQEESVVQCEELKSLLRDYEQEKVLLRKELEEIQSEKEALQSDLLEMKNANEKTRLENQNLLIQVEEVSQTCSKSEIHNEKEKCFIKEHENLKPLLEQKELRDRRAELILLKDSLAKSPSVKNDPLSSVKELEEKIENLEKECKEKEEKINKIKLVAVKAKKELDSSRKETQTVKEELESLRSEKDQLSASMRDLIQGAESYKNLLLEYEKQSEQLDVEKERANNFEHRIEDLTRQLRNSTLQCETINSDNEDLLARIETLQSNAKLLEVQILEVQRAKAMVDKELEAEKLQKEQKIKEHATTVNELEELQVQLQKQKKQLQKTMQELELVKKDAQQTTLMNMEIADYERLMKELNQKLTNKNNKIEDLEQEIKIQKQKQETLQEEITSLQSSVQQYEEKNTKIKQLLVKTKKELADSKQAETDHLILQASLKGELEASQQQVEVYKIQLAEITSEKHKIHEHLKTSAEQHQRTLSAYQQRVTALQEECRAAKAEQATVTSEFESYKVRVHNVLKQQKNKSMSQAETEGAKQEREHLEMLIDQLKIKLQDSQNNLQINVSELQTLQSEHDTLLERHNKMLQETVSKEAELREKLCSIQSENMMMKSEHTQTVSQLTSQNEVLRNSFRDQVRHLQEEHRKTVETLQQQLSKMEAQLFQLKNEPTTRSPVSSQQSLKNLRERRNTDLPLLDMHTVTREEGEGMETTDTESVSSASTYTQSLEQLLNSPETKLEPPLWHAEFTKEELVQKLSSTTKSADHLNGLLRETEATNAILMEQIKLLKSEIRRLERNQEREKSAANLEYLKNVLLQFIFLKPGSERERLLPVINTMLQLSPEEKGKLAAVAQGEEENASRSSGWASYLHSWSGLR
inactive: [1] 0.094 | volasertib -0.116 | [2] 0.053 | epoxomicin -0.005 | [3] 0.038 | [4] 0.013 | [5] 0.026 | rosiglitazone -0.01 | [6] 0.196 | [7] 0.031 | saracatinib -0.051 | sotrastaurin -0.077 | alvocidib 0.117 | Tubastatin A 0.053 | [8] 0.061 | defactinib 0.026 | rucaparib 0.175 | [9] 0.031 | encorafenib 0.136 | [10] -0.049

GLUD1 (UniProt P00367)
Sequence of UniProt P00367 (P00367 whole entry, looked up): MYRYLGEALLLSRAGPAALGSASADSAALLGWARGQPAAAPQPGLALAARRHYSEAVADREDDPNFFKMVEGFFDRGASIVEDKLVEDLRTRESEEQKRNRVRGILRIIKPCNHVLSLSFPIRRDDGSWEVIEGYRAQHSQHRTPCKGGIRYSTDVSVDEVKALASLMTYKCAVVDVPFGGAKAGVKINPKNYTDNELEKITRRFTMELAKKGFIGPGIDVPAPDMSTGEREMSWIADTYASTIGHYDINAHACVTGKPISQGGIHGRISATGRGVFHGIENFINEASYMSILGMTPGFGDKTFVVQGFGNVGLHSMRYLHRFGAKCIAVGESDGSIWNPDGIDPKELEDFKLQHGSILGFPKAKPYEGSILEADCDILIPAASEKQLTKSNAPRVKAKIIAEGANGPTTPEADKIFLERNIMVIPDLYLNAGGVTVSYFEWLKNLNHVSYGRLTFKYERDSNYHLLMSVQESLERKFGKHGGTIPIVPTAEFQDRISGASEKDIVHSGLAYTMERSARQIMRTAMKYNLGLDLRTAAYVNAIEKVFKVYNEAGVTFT
inactive: [1] 0.146 | volasertib 0.25 | [2] 0.034 | epoxomicin 0.024 | [3] 0.126 | [4] -0.054 | [5] 0 | rosiglitazone -0.007 | [6] -0.128 | [7] 0.102 | saracatinib 0.161 | sotrastaurin 0.14 | alvocidib -0.002 | Tubastatin A -0.04 | [8] 0.096 | defactinib 0.041 | rucaparib -0.099 | [9] 0.089 | encorafenib -0.056 | [10] 0.002
